By inhibition is commonly meant the change of the read-out against control, counted positive when it falls.

Molecules are shown by their SMILES.

The target of the experiment is Solute carrier family 2, facilitated glucose transporter member 1 (Homo sapiens) (UniProt P11166). Nature of the experiment: ST_JUDE_LEISH: Cytotoxicity at 2uM final concentration against transgenic Leishmania Mexicana promastigotes LmGLUT1 that are glucose transport deficient and complemented with the human glucose transporter GLUT1. Activity is measured by DNA content using SYBR green in vitro. It counts as functional.
Chain of Solute carrier family 2, facilitated glucose transporter member 1 (Homo sapiens) (P11166 whole entry): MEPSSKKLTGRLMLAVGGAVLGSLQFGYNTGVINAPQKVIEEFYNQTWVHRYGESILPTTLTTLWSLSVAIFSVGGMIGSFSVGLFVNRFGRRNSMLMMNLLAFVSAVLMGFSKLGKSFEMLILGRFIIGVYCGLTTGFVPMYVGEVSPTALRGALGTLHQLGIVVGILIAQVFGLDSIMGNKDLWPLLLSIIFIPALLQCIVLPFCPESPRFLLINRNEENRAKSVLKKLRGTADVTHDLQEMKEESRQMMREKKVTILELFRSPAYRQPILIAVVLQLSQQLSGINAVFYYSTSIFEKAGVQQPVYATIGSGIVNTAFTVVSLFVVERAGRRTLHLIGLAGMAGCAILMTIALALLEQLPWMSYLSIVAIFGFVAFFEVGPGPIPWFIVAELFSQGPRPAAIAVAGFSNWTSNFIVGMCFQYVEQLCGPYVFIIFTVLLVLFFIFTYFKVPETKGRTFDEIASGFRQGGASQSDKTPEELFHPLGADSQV
For `COc1ccc2nccc([C@@H](O)CN3CCC(NC(=O)/C=C/c4cc(F)cc(NC(C)=O)c4)CC3)c2c1`, the inhibition stood at 5.61%.

For the compound `OCCn1c(CNCCCNc2nc3ccccc3[nH]2)cc2c(Cl)cc(Cl)cc21`, the inhibition stood at 82%.

Regarding `CCC(CC)N1C(=O)C(c2ccccc2)(c2ccccc2)N=C1N`, the inhibition came to 1.48%.

On to `Cc1cc(N(C)CCCN(C)C)nc(Nc2ccc(Cl)cc2)n1`, for which the inhibition is -1.04%.

`Cc1ccc(Nc2nc3cc(Nc4ccnc(Nc5cccc(CS(C)(=O)=O)c5)n4)ccc3o2)cc1`: the inhibition was 4.03%.

Take `CCN(CCCN1CCCCC1)c1cc(C)nc(Nc2ccc(C)cc2Cl)n1`: the inhibition is 9.81%.

On to `CNCc1ccc(-c2ccc3ccnc(N)c3c2)cc1`, for which the inhibition was found to be 2.47%.

Turning to `O=c1cc(NCCCCNCc2ccc(Br)c(Br)c2)[nH]c2ccccc12`, the inhibition stood at 0.91%.

With `CCCCCCc1cnc2nc(N)nc(N)c2c1C`, the inhibition came to 10.8%.

On to `COC(=O)c1cccc(CNCc2ccc(-c3ccc(-c4nc5cc(F)ccc5[nH]4)s3)cc2)c1`, for which the inhibition is 2.57%.

In the case of `c1ccc(CCNc2ccnc(Nc3ccc4[nH]nnc4c3)n2)cc1`, the inhibition was found to be 14.1%.

On to `COc1cc(F)c2nccc([C@@H](O)CN3CCC(NCc4cc5c(cc4F)OCCO5)CC3)c2c1`, for which the inhibition is 1.5%.

In the case of `CN1CCN(c2ccnc3ccc(NC(=O)Nc4ccc(Cl)cc4)cc23)CC1`, the inhibition was -1.11%.

As to `CCOC(=O)CCCc1cc(NC2CCN(C)CC2)nc(Nc2ccc(C)cc2)n1`, the inhibition is -2.45%.

`CN(C)CCCOc1ccc(-c2csc(NC(=N)NCc3ccccc3)n2)cc1`: the inhibition is 1.32%.

As for `CCc1ccc2nc(-c3ccc(F)cc3)nc(SCC(=O)Nc3sc(C)c(C)c3C#N)c2c1`, the inhibition turned out to be 5.67%.

On to `CN1CCCN(c2ccnc3cc4c(cc23)N(C(=O)c2ccc(Cl)cc2)CC4)CC1`, for which the inhibition worked out at 13.4%.

Regarding `O=C(Nc1cccc(-c2nn3ccccc3c2-c2ccnc(Nc3ccccc3)n2)c1)c1cc(F)ccc1F`, the inhibition worked out at 4.48%.

On to `CCOc1ccc(C(=O)Nc2nonc2-c2ccc(OC)c(OC)c2)cc1`, for which the inhibition is -0.49%.

In the case of `CC1CCCN(C(=O)c2cc(-c3ccccn3)nc3c(Cl)cccc23)C1` (stereo not given), the inhibition turned out to be 2.19%.

Regarding `CN(C)Cc1ccc(-c2ccc3c(Nc4ccc(Cl)cc4F)ccnc3c2)o1`, the inhibition was -1.45%.

In the case of `COc1ccc(CNCc2cccc(-c3cccc(-c4nc5ccccc5[nH]4)c3)c2)cc1`, the inhibition amounted to 7.86%.

On to `CCCCCN1CCC(NS(=O)(=O)c2cccc(C(=O)Nc3ccc(Cl)cc3)c2)CC1`, for which the inhibition is -0.5%.

As to `COc1cc(CCNCC(O)c2ccc([N+](=O)[O-])c(OCc3ccccc3)c2)cc(OC)c1OC` (stereo not given), the inhibition is -0.46%.

Consider `O=C(Nc1cc(C(F)(F)F)ccc1Cl)c1ccc(Cn2cc(Br)cn2)cc1`, for which the inhibition turned out to be 1.23%.

`COc1ccc(NC(=O)Nc2ccc(-c3ccccc3)cc2Cl)cc1N1CCN(C)CC1`: the inhibition is 12%.

For `CCC1(CC)NC(N)=NC(=N)N1OCc1ccc(Cl)c(Cl)c1`, the inhibition came to 4.32%.

Consider `COc1ccc(-c2ccc(NC(=O)c3cccc(F)c3)cc2)cc1CNC(C)C`, for which the inhibition turned out to be 0.72%.

Turning to `CCCCCCCc1c(C)nc2c(OC)cccc2c1O`, the inhibition amounted to 5.31%.

For the compound `O=C(CSc1nc2ccccc2c(=O)n1CC1CCCO1)Nc1cc(C(F)(F)F)ccc1Cl` (stereo not given), the inhibition was determined as 9.97%.

For `O=C(C=Cc1ccc(F)cc1)N1CCN(S(=O)(=O)c2ccc(Cl)cc2)CC1`, the inhibition was 0.4%.

As for `COc1ccc2c(c1)C(C)(CCCN(C)C)C(=O)N2C` (stereo not given), the inhibition came out at 1.02%.

With `O=C(Nc1cccc(-c2ccc(-c3nc4ccccc4[nH]3)cc2)c1)c1csnn1`, the inhibition is 1.19%.

Turning to `CN(C)CCNc1ncnc2c1[nH]c1ccc(Br)cc12`, the inhibition was 1.62%.

With `CCCN(Cc1nnc(-c2ccco2)o1)C(=O)C1CCCN(C(=O)c2ccc(Cl)cc2)C1` (stereo not given), the inhibition stood at 1.85%.

As to `CCOc1cc(C(=O)NCCN2CCCCC2)ccc1-c1nc2cc(Cl)ccc2[nH]1`, the inhibition was 1.06%.

On to `O=C(NCCN1CCOCC1)c1ccc(N2CCC(Oc3ccc4ccccc4c3)CC2)nc1`, for which the inhibition is 7.02%.

As for `COc1ccc(NC(=O)/C=C/c2ccc(-c3ccccc3)cc2)cc1N1CCN(C)CC1`, the inhibition was determined as 2.62%.

`COc1ccc2c(ccc3c2ncc2c(=O)n(-c4ccccc4)[nH]c23)c1`: the inhibition is -1.88%.

Consider `O=C(Nc1ccc(-c2nc3ccccc3[nH]2)cc1)c1ccc(S(=O)(=O)N2CCCCC2)cc1`, for which the inhibition came to 3.08%.

Source of the values: ChEMBL document CHEMBL3433997, “St. Jude Leishmania screening dataset” (2016).
